# Reference: the supplement of paper PMC8728848
# The sample as a whole holds a higher share of the strongest signals than the screen did.
# Assays:
# Assay in all cases: glycan array binding signal (z-score within array); higher = stronger binding
# Conditions in all cases: glycan notation: IUPAC condensed, linker removed
# Fuc(a1-2)Gal(b1-4)GlcNAc = biological target: Fuc(a1-2)Gal(b1-4)GlcNAc
# In short: (§1)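 Glycan array data were curated from 3228 arrays in the Consortium for Functional Glycomics database and kept only where the protein sequence was available. Glycan names were converted to IUPAC-condensed notation, and columns mapping to the same glycan were averaged. The binding signal is a within-array Z-score, averaged across arrays of the same protein sequence at different concentrations or buffers and across linkers. Negative Z-scores can be read as non-binding.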
# [1] = biological target: Fuc(a1-2)Gal(b1-4)GlcNAc(b1-3)Gal(b1-4)GlcNAc(b1-3)Gal(b1-4)GlcNAc
# In short: as §1
# Fuc(a1-2)Gal6S(b1-4)Glc = biological target: Fuc(a1-2)Gal6S(b1-4)Glc
# In short: as §1
# Fuc(a1-2)GlcNAc = biological target: Fuc(a1-2)GlcNAc
# In short: as §1
# [2] = biological target: Fuc(a1-2)[GalNAc(a1-3)]Gal(b1-4)GlcNAc(b1-2)Man(a1-3)[Fuc(a1-2)[GalNAc(a1-3)]Gal(b1-4)GlcNAc(b1-2)Man(a1-6)]Man(b1-4)GlcNAc(b1-4)GlcNAc
# In short: as §1
# [3] = biological target: Fuc(a1-2)[GalNAc(a1-3)]Gal(b1-4)GlcNAc(b1-3)Gal(b1-4)GlcNAc
# In short: as §1
# [4] = biological target: Fuc(a1-3)[Gal(b1-4)]GlcNAc
# In short: as §1
# [5] = biological target: Fuc(a1-3)[Gal(b1-4)]GlcNAc(b1-2)Man(a1-3)[Fuc(a1-3)[Gal(b1-4)]GlcNAc(b1-2)Man(a1-6)]Man(b1-4)GlcNAc(b1-4)[Fuc(a1-6)]GlcNAc
# In short: as §1
# [6] = biological target: Fuc(a1-3)[GalNAc(b1-4)]GlcNAc
# In short: as §1
# Gal(a1-3)Gal(b1-3)GlcNAc = biological target: Gal(a1-3)Gal(b1-3)GlcNAc
# In short: as §1
# Gal(b1-3)GlcNAc = biological target: Gal(b1-3)GlcNAc
# In short: as §1
# [7] = biological target: Gal(b1-3)GlcNAc(b1-3)Gal(b1-4)GlcNAc(b1-6)[Gal(b1-3)GlcNAc(b1-3)]Gal(b1-4)Glc
# In short: as §1
# [8] = biological target: Gal(b1-3)GlcNAc(b1-6)Gal(b1-4)GlcNAc
# In short: as §1
# [9] = biological target: Gal(b1-3)[Fuc(a1-4)]GlcNAc(b1-3)Gal(b1-4)[Fuc(a1-3)]GlcNAc
# In short: as §1
# [10] = biological target: Gal(b1-4)GlcNAc(b1-2)Man(a1-3)[Man(a1-6)]Man(b1-4)GlcNAc(b1-4)GlcNAc
# In short: as §1
# [11] = biological target: Gal(b1-4)GlcNAc(b1-2)Man(a1-6)Man(b1-4)GlcNAc(b1-4)GlcNAc
# In short: as §1
# [12] = biological target: Gal(b1-4)GlcNAc(b1-2)[Gal(b1-4)GlcNAc(b1-4)]Man(a1-3)[Gal(b1-4)GlcNAc(b1-2)Man(a1-6)]Man(b1-4)GlcNAc(b1-4)GlcNAc
# In short: as §1
# [13] = biological target: Gal(b1-4)GlcNAc(b1-2)[Gal(b1-4)GlcNAc(b1-4)]Man(a1-3)[GlcNAc(b1-4)][Gal(b1-4)GlcNAc(b1-2)[Gal(b1-4)GlcNAc(b1-6)]Man(a1-6)]Man(b1-4)GlcNAc(b1-4)GlcNAc
# In short: as §1
# Gal3S(b1-3)GlcNAc = biological target: Gal3S(b1-3)GlcNAc
# In short: as §1
# [14] = biological target: GlcNAc(a1-4)Gal(b1-4)GalNAc
# In short: as §1
# [15] = biological target: GlcNAc(b1-3)[GlcNAc(b1-6)]GlcNAc(b1-4)GlcNAc
# In short: as §1
# [16] = biological target: Man(a1-2)Man(a1-2)Man(a1-6)[Man(a1-3)]Man
# In short: as §1
# [17] = biological target: Man(a1-2)Man(a1-3)[Man(a1-2)Man(a1-6)]Man
# In short: as §1
# [18] = biological target: Man(a1-2)Man(a1-3)[Man(a1-2)Man(a1-6)]Man(a1-6)[Man(a1-2)Man(a1-2)Man(a1-3)]Man
# In short: as §1
# [19] = biological target: Man(a1-2)Man(a1-6)[Man(a1-3)]Man(a1-6)[Man(a1-2)Man(a1-2)Man(a1-3)]Man
# In short: as §1
# [20] = biological target: Man(a1-2)Man(a1-6)[Man(a1-3)]Man(a1-6)[Man(a1-2)Man(a1-2)Man(a1-3)]Man(b1-4)GlcNAc(b1-4)GlcNAc
# In short: as §1
# Man(a1-3)[Man(a1-6)]Man = biological target: Man(a1-3)[Man(a1-6)]Man
# In short: as §1
# [21] = biological target: Man(a1-3)[Man(a1-6)]Man(a1-6)[Man(a1-2)Man(a1-3)]Man(b1-4)GlcNAc(b1-4)GlcNAc
# In short: as §1
# [22] = biological target: Man(a1-3)[Man(a1-6)]Man(a1-6)[Man(a1-3)]Man(b1-4)GlcNAc(b1-4)GlcNAc
# In short: as §1
# [23] = biological target: Man(a1-3)[Man(a1-6)]Man(b1-4)GlcNAc(b1-4)GlcNAc
# In short: as §1
# Gal6S(b1-4)GlcNAc = biological target: Gal6S(b1-4)GlcNAc
# In short: as §1
# GalNAc(b1-3)Gal = biological target: GalNAc(b1-3)Gal
# In short: as §1
# GalNAc3S(b1-4)GlcNAc3S = biological target: GalNAc3S(b1-4)GlcNAc3S
# In short: as §1
# [24] = biological target: GlcNAc(a1-4)Gal(b1-4)GlcNAc(b1-3)Gal(b1-4)Glc
# In short: as §1
# [25] = biological target: GlcNAc(b1-3)Gal(b1-4)GlcNAc(b1-3)Gal(b1-4)GlcNAc
# In short: as §1
# [26] = biological target: GlcNAc(b1-3)Gal(b1-4)GlcNAc(b1-3)Gal(b1-4)GlcNAc(b1-3)Gal(b1-4)GlcNAc(b1-2)Man(a1-3)[GlcNAc(b1-3)Gal(b1-4)GlcNAc(b1-3)Gal(b1-4)GlcNAc(b1-3)Gal(b1-4)GlcNAc(b1-2)Man(a1-6)]Man(b1-4)GlcNAc(b1-4)GlcNAc
# In short: as §1
# [27] = biological target: GlcNAc(b1-3)Gal(b1-4)GlcNAc(b1-3)Gal(b1-4)GlcNAc(b1-3)Gal(b1-4)GlcNAc(b1-3)Gal(b1-4)GlcNAc(b1-2)Man(a1-3)[GlcNAc(b1-3)Gal(b1-4)GlcNAc(b1-3)Gal(b1-4)GlcNAc(b1-3)Gal(b1-4)GlcNAc(b1-3)Gal(b1-4)GlcNAc(b1-2)Man(a1-6)]Man(b1-4)GlcNAc(b1-4)[Fuc(a1-6)]GlcNAc
# In short: as §1
# [28] = biological target: GlcNAc(b1-3)[GlcNAc(b1-6)]Gal(b1-4)GlcNAc
# In short: as §1
# GlcNAc(b1-4)GlcNAc = biological target: GlcNAc(b1-4)GlcNAc
# In short: as §1
# [29] = biological target: GlcNAc(b1-4)GlcNAc(b1-4)GlcNAc
# In short: as §1
# GlcNAc(b1-6)GalNAc = biological target: GlcNAc(b1-6)GalNAc
# In short: as §1
# Kdn(a2-3)Gal(b1-3)GlcNAc = biological target: Kdn(a2-3)Gal(b1-3)GlcNAc
# In short: as §1
# [30] = biological target: Neu5Ac(a2-3)Gal(b1-3)[Fuc(a1-4)]GlcNAc
# In short: as §1
# [31] = biological target: Neu5Ac(a2-3)Gal(b1-4)GlcNAc(b1-3)Gal(b1-3)GlcNAc
# In short: as §1
# [32] = biological target: Neu5Ac(a2-3)Gal(b1-4)GlcNAc(b1-3)GalNAc
# In short: as §1
# [33] = biological target: Neu5Ac(a2-3)Gal(b1-4)GlcNAc(b1-6)[Gal(b1-3)]GalNAc
# In short: as §1
# [34] = biological target: Neu5Ac9Ac(a2-6)Gal(b1-4)GlcNAc
# In short: as §1
# [35] = biological target: Neu5Gc(a2-3)Gal(b1-3)[Fuc(a1-4)]GlcNAc
# In short: as §1
# Neu5Gc(a2-6)GalNAc = biological target: Neu5Gc(a2-6)GalNAc
# In short: as §1
# [36] = biological target: Neu5Gc(a2-8)Neu5Gc(a2-6)Gal(b1-4)GlcNAc
# In short: as §1
binder,measurement,setting,value
"BC2L-A (Burkholderia cenocepacia), Q1BKJ8_BURCA (protein) ADSQTSSNRAGEFSIPPNTDFRAIFFANAAEQQHIKLFIGDSQEPAAYHKLTTRDGPREATLNSGNGKIRFEVSVNGKPSATDARLAPINGKKSDGSPFTVNFGIVVSEDGHDSDYNDGIVVLQWPIG",glycan array binding signal (z-score),Fuc(a1-2)Gal(b1-4)GlcNAc,0.167
same,glycan array binding signal (z-score),[1],0.018
same,glycan array binding signal (z-score),Fuc(a1-2)Gal6S(b1-4)Glc,-0.176
same,glycan array binding signal (z-score),Fuc(a1-2)GlcNAc,-0.178
same,glycan array binding signal (z-score),[2],-0.165
same,glycan array binding signal (z-score),[3],-0.296
same,glycan array binding signal (z-score),[4],-0.285
same,glycan array binding signal (z-score),[5],-0.217
same,glycan array binding signal (z-score),[6],-0.263
same,glycan array binding signal (z-score),Gal(a1-3)Gal(b1-3)GlcNAc,-0.284
same,glycan array binding signal (z-score),Gal(b1-3)GlcNAc,-0.29
same,glycan array binding signal (z-score),[7],-0.22
same,glycan array binding signal (z-score),[8],-0.219
same,glycan array binding signal (z-score),[9],-0.086
same,glycan array binding signal (z-score),[10],2.13
same,glycan array binding signal (z-score),[11],-0.182
same,glycan array binding signal (z-score),[12],-0.144
same,glycan array binding signal (z-score),[13],-0.22
same,glycan array binding signal (z-score),Gal3S(b1-3)GlcNAc,0.002
same,glycan array binding signal (z-score),[14],-0.296
same,glycan array binding signal (z-score),[15],-0.249
same,glycan array binding signal (z-score),[16],4.07
same,glycan array binding signal (z-score),[17],2.25
same,glycan array binding signal (z-score),[18],4.82
same,glycan array binding signal (z-score),[19],4.09
same,glycan array binding signal (z-score),[20],5.06
same,glycan array binding signal (z-score),Man(a1-3)[Man(a1-6)]Man,5.28
same,glycan array binding signal (z-score),[21],5.49
same,glycan array binding signal (z-score),[22],4.38
same,glycan array binding signal (z-score),[23],4.23
LecB PA7 (Pseudomonas aeruginosa) (protein) MATQGVFTLPANTRFGVTAFANSSATQTVKVLVNNETAATFTGQSTNNAVIGSQVLNSGGGGKVQIQVSVNGRSSDLVSAQVILANELNVALVGSEDSTDNDYNDAVVVINWPLG,glycan array binding signal (z-score),Gal6S(b1-4)GlcNAc,-0.501
same,glycan array binding signal (z-score),GalNAc(b1-3)Gal,-0.493
same,glycan array binding signal (z-score),GalNAc3S(b1-4)GlcNAc3S,-0.517
same,glycan array binding signal (z-score),[24],-0.505
same,glycan array binding signal (z-score),[25],-0.503
same,glycan array binding signal (z-score),[26],-0.467
same,glycan array binding signal (z-score),[27],0.402
same,glycan array binding signal (z-score),[28],-0.516
same,glycan array binding signal (z-score),GlcNAc(b1-4)GlcNAc,-0.486
same,glycan array binding signal (z-score),[29],-0.497
same,glycan array binding signal (z-score),GlcNAc(b1-6)GalNAc,-0.504
same,glycan array binding signal (z-score),Kdn(a2-3)Gal(b1-3)GlcNAc,-0.511
same,glycan array binding signal (z-score),[18],3.2
same,glycan array binding signal (z-score),[21],2.3
same,glycan array binding signal (z-score),[30],3.31
same,glycan array binding signal (z-score),[31],-0.505
same,glycan array binding signal (z-score),[32],-0.466
same,glycan array binding signal (z-score),[33],-0.087
same,glycan array binding signal (z-score),[34],-0.502
same,glycan array binding signal (z-score),[35],2.03
same,glycan array binding signal (z-score),Neu5Gc(a2-6)GalNAc,-0.508
same,glycan array binding signal (z-score),[36],-0.507
